In all, about 33,000 sequences were measured (“e-score”: median about -0.037, highest 2% from about 0.34 on). For the sample, the highest values were picked, then their nearest neighbours and some sequences at random.

The target of this experiment is T1, GST-Rok (full length) (Bacillus subtilis subsp. subtilis str. …, UniProt O34857 1-191).
T1 sequence: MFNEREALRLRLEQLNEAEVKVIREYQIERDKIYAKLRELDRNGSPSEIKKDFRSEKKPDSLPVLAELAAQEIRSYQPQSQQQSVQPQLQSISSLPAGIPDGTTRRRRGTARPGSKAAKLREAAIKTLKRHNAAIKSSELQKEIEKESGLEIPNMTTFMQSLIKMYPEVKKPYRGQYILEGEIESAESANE
Kind of experiment: protein binding microarray; Rok is a gene silencer of Bacillus subtilis; high values mean tight binding. Particulars: protein: recombinant; tags: GST (pTH5325, pDEST15-Magic modified); dsDNA, one strand shown. Summed up:
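Each has a 25-mer constant primer and a 35-mer variable part from a de Bruijn sequence of order 10, covering every non-palindromic 8-mer at least 32 times (palindromic 16). Preference for each 8-mer is given as a rank-based, unitless enrichment score (E-score). Its range runs from 0.5 (most favored) to −0.5 (most disfavored).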
Take ATAGTAAT: the binding signal turned out to be 0.392 E-score.

For the sequence CAGTCCAA, the binding signal is -0.0763 E-score.

Turning to ACTAGACC, the binding signal was -0.00464 E-score.

On to AAATTAAA, for which the binding signal is 0.166 E-score.

Turning to CTACATAC, the binding signal is 0.269 E-score.

For the sequence CAAACTAA, the binding signal is 0.378 E-score.

As for AGAACTAG, the binding signal is 0.298 E-score.

In the case of AAGCTAGC, the binding signal was 0.137 E-score.

Take CTAATAGA: the binding signal was 0.0426 E-score.

ACTAAAAC: the binding signal is 0.303 E-score.

In the case of AGTGGGCA, the binding signal turned out to be -0.0765 E-score.

For ATCCTATG, the binding signal worked out at 0.106 E-score.

Consider AATAGTAA, for which the binding signal was 0.325 E-score.

For the sequence AATGGGAG, the binding signal was -0.0919 E-score.

As to AAAGTACA, the binding signal was 0.364 E-score.

For the sequence CAATTTAC, the binding signal stood at 0.288 E-score.

As for ATAGGTCC, the binding signal is 0.123 E-score.

Turning to ACTATAGA, the binding signal was 0.174 E-score.

Regarding CCTATGCC, the binding signal was -0.0371 E-score.

Regarding AATAGCTA, the binding signal stood at 0.358 E-score.

With CTAATGTA, the binding signal is 0.184 E-score.

As to CTACATAG, the binding signal worked out at 0.153 E-score.

CTATATAA: the binding signal stood at 0.345 E-score.

Consider ACTATCAC, for which the binding signal came out at 0.34 E-score.

Turning to GACTACGA, the binding signal came out at 0.079 E-score.

As for CTAACGCA, the binding signal is 0.101 E-score.

For the sequence ACTATTAT, the binding signal was 0.386 E-score.

Take AAATTCTT: the binding signal is 0.0789 E-score.

On to TAGTCTGA, for which the binding signal worked out at 0.148 E-score.

With ACTGTAGA, the binding signal came out at 0.373 E-score.

As to CCTACCTC, the binding signal is 0.0499 E-score.

Regarding AAGTATAG, the binding signal is 0.127 E-score.

In the case of AACTACCT, the binding signal came to 0.416 E-score.

With CTTCTACC, the binding signal is 0.327 E-score.

Regarding CCACTAGC, the binding signal is -0.055 E-score.

With GCTATATA, the binding signal was found to be 0.389 E-score.

TAGAAATA: the binding signal stood at 0.409 E-score.

On to ATTATAAA, for which the binding signal turned out to be 0.157 E-score.

With CGATTATA, the binding signal came out at 0.215 E-score.

For the sequence CCGCGGCG, the binding signal was found to be -0.19 E-score.

Turning to CCCTTTTA, the binding signal stood at -0.102 E-score.

For the sequence ATGTCGGC, the binding signal is 0.0255 E-score.

For the sequence AATATTAA, the binding signal stood at 0.334 E-score.

Consider AACGCCTA, for which the binding signal is -0.101 E-score.

AGCTGCCT: the binding signal was -0.125 E-score.

CCCTCGTA: the binding signal amounted to -0.134 E-score.

AATATTCC: the binding signal was 0.131 E-score.

Take GTTTCCAA: the binding signal was found to be 0.0167 E-score.

Turning to GAAGCTAC, the binding signal was 0.323 E-score.

With AGTTTGTC, the binding signal was 0.0187 E-score.

Take AACTAATA: the binding signal was determined as 0.357 E-score.

Take ACCTTGGA: the binding signal is -0.145 E-score.

With CGCTAGTA, the binding signal is 0.31 E-score.

For CAAGTACA, the binding signal turned out to be 0.165 E-score.

With AGCGGTAG, the binding signal was found to be 0.34 E-score.

As for CTACATTC, the binding signal amounted to 0.176 E-score.

CTAAAAAC: the binding signal was determined as 0.082 E-score.

Turning to CGTTACTA, the binding signal was found to be 0.34 E-score.

Turning to ATGTCCGG, the binding signal was found to be -0.00967 E-score.

As for CAAATATA, the binding signal was 0.345 E-score.

For AGTAATCG, the binding signal was 0.0386 E-score.

For the sequence ACTAGAAG, the binding signal stood at 0.215 E-score.

On to GTGTATAA, for which the binding signal amounted to 0.246 E-score.

Consider TAATTTAA, for which the binding signal was 0.356 E-score.

For the sequence AGTTATTC, the binding signal amounted to 0.069 E-score.

Consider AAAATATT, for which the binding signal came out at 0.358 E-score.

Turning to AGTGGAGG, the binding signal amounted to -0.0535 E-score.

As for AGTACTGC, the binding signal came to 0.114 E-score.

With CATCTATA, the binding signal stood at 0.199 E-score.

As for AGAAACAA, the binding signal was 0.253 E-score.

With TGGTAAAA, the binding signal was 0.354 E-score.

For the sequence AGAACTAT, the binding signal turned out to be 0.381 E-score.

As to ATGTGCTA, the binding signal came out at 0.222 E-score.

With ATTCACGA, the binding signal is -0.0154 E-score.

Take TAGCAGCA: the binding signal amounted to 0.0346 E-score.

On to AATTGGTA, for which the binding signal was determined as 0.339 E-score.

On to ACATAGTA, for which the binding signal came out at 0.306 E-score.

CACTACGA: the binding signal is 0.174 E-score.

As to AACATTAA, the binding signal amounted to 0.133 E-score.

For AACTAAAA, the binding signal was found to be 0.345 E-score.

For the sequence CGCCATTC, the binding signal is -0.0796 E-score.

For the sequence GCGCAGAA, the binding signal came to -0.0702 E-score.

Regarding GTATATCA, the binding signal is 0.208 E-score.

For the sequence ATTCTATC, the binding signal was determined as 0.348 E-score.

Regarding GACTAGAA, the binding signal was 0.15 E-score.

Take ACCAGTGC: the binding signal is -0.175 E-score.

Turning to GTAATATA, the binding signal worked out at 0.391 E-score.

On to ATTGGTGA, for which the binding signal amounted to 0.0777 E-score.

As for ATACAAAA, the binding signal is 0.278 E-score.

CAAATGTA: the binding signal is 0.289 E-score.

With CAGTTACA, the binding signal was found to be 0.24 E-score.

In the case of AGCGGTTA, the binding signal is -0.138 E-score.

As for CTATTTCC, the binding signal was determined as 0.18 E-score.

In the case of ATATAGCA, the binding signal is 0.213 E-score.

For the sequence GAGCTGCA, the binding signal amounted to -0.0813 E-score.

Turning to AATGGAGT, the binding signal amounted to 0.0603 E-score.

For ATAGCTAC, the binding signal was 0.333 E-score.

Consider AGATATAA, for which the binding signal turned out to be 0.183 E-score.

In the case of CACTAAGC, the binding signal amounted to -0.0899 E-score.

On to CGAGATAG, for which the binding signal was found to be 0.0866 E-score.

On to ACTAGACG, for which the binding signal stood at -0.0512 E-score.

Consider AATACTAT, for which the binding signal was found to be 0.359 E-score.

For the sequence ATAAATAC, the binding signal was found to be 0.276 E-score.

In the case of CAATAGAC, the binding signal is 0.089 E-score.

CTGGCAAA: the binding signal was -0.152 E-score.

Consider GCTAATTA, for which the binding signal was found to be 0.325 E-score.

As for ATTACTAA, the binding signal stood at 0.357 E-score.

For the sequence CAATTACC, the binding signal was 0.133 E-score.

As for ACCTATAT, the binding signal is 0.301 E-score.

With CGTTACTC, the binding signal worked out at -0.0623 E-score.

As to ATAACATA, the binding signal is 0.365 E-score.

With ACGAGTCC, the binding signal was determined as -0.192 E-score.

Regarding ATAAATTC, the binding signal turned out to be 0.221 E-score.

Regarding TAATAATA, the binding signal was 0.395 E-score.

For the sequence AATAATGT, the binding signal was determined as 0.222 E-score.

As for ACAGTACG, the binding signal is 0.142 E-score.

Regarding CCCGTACG, the binding signal is -0.101 E-score.

As for TCGGTAAA, the binding signal was 0.136 E-score.

Regarding ACAAGACG, the binding signal is -0.0878 E-score.

Take AAAATGTA: the binding signal worked out at 0.287 E-score.

As for CAGTATAA, the binding signal was 0.312 E-score.

For the sequence GTCAAAAC, the binding signal is 0.00409 E-score.

In the case of ACAGCATG, the binding signal came to 0.0491 E-score.

With GGCATTAA, the binding signal was determined as -0.00985 E-score.

Consider GGAATATA, for which the binding signal was found to be 0.366 E-score.

With AAAAACCG, the binding signal is -0.0149 E-score.

On to ATACATCA, for which the binding signal amounted to 0.191 E-score.

Regarding CAAGTAGA, the binding signal was 0.286 E-score.

As for CGGCCAAC, the binding signal was -0.111 E-score.

In the case of CTGTTATA, the binding signal is 0.308 E-score.

Turning to CTTATATA, the binding signal turned out to be 0.253 E-score.

Consider CGGAATTA, for which the binding signal was 0.239 E-score.

GAAGACTC: the binding signal was -0.114 E-score.

AACATCAA: the binding signal turned out to be 0.0614 E-score.

CGATCTAC: the binding signal is 0.371 E-score.

Take AGATTGGC: the binding signal was found to be 0.136 E-score.

With CTACGGTA, the binding signal was found to be 0.175 E-score.

Take AAACTAAG: the binding signal is 0.345 E-score.

Turning to AGATATAC, the binding signal came to 0.238 E-score.

GGGTAATA: the binding signal was 0.234 E-score.

Take AATATTAT: the binding signal is 0.208 E-score.

Consider CGTAATAG, for which the binding signal is 0.318 E-score.

ATTTATAA: the binding signal came out at 0.333 E-score.

As to ATAATTCA, the binding signal was 0.21 E-score.

Regarding AAGATTCC, the binding signal is -0.109 E-score.

For AGATATAG, the binding signal is 0.151 E-score.

Consider GTAGAAAC, for which the binding signal worked out at 0.427 E-score.

In the case of AGTAGGTC, the binding signal is 0.069 E-score.

For the sequence CTATACAC, the binding signal was found to be 0.216 E-score.

As for GTATAATA, the binding signal came out at 0.407 E-score.

With CCACTAAG, the binding signal was -0.137 E-score.

On to CCGAATTA, for which the binding signal came to 0.235 E-score.

In the case of AGCTACCA, the binding signal amounted to 0.358 E-score.

Consider ACAACTAG, for which the binding signal was 0.351 E-score.

With AATCTAGC, the binding signal is 0.2 E-score.

In the case of ACAAAACT, the binding signal stood at 0.085 E-score.

AGTTTCCA: the binding signal turned out to be 0.18 E-score.

ACTAGTTA: the binding signal was found to be 0.44 E-score.

GTTTAACA: the binding signal is 0.108 E-score.

On to AAGTTTTG, for which the binding signal is 0.00498 E-score.

On to CTAAACTC, for which the binding signal was 0.235 E-score.

As for ATCTATTA, the binding signal was 0.312 E-score.

Turning to AGCGCTGG, the binding signal is -0.124 E-score.

In the case of ACATAGAT, the binding signal was determined as 0.346 E-score.

For the sequence ATCTAGTC, the binding signal is 0.297 E-score.

Turning to AGGAAGTG, the binding signal amounted to -0.139 E-score.

With CGTAGAAC, the binding signal was 0.0102 E-score.

ATTTACAA: the binding signal turned out to be 0.368 E-score.

As for GAAGTAAA, the binding signal was found to be 0.237 E-score.

As to GGGCAGCA, the binding signal turned out to be -0.184 E-score.

On to TATATAGA, for which the binding signal came to 0.404 E-score.

For ATTGTTCA, the binding signal is 0.126 E-score.

With CGTTCCAC, the binding signal was -0.021 E-score.

Consider GGTATACA, for which the binding signal was found to be 0.187 E-score.

With TATGGGCA, the binding signal is -0.0796 E-score.

Turning to TGACTACA, the binding signal came to 0.197 E-score.

For the sequence GTCCGTCA, the binding signal came to -0.0558 E-score.

The record behind these values is publication PMC6212790, “How bacterial xenogeneic silencer rok distinguishes foreign from self DNA in its resident genome”.
